According to PubChem BioAssay (Tox21):
A number with no mark means an inactive call. Records with an inconclusive call do not appear. A call without a number means that no potency is given here. The source made the active and inactive calls. Unless noted, calls follow the shape of the full dose curve.

How the values were obtained:
[1] = Nuclear factor erythroid 2-related factor 2/antioxidant responsive element (Nrf2/ARE) small molecule agonists: qHTS cell viability counter screen in human keratinocytes (AID 1919968; active = well fitted curve in the direction sought with a large enough effect in the repeat runs; an effect the other way counts as inactive or inconclusive; also: nearly all actives have a fitted effect of over 55% in size; also: potency is read from the fitted curve at half-maximal effect)
Method in brief: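 Cytotoxicity was multiplexed with the Nrf2/ARE luciferase assay in the same wells. Stably transfected HaCaT keratinocytes were treated with test compounds for 23 h at 37 C. Cell viability was then measured by CellTiter-Fluor fluorescence.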

[2] = biological target: Gonadotropin-releasing hormone receptor (Homo sapiens) (UniProt P30968); experiment: Human gonadotropin-releasing hormone receptor (GnRHR) small molecule agonists, calcium flux assay in GnRHR-HEK293 cells (AID 1920063); also: nearly all actives have a fitted effect of over 35% in size; also: potency is read from the fitted curve at half-maximal effect
Gonadotropin-releasing hormone receptor (Homo sapiens), sequence (P30968 whole entry, looked up): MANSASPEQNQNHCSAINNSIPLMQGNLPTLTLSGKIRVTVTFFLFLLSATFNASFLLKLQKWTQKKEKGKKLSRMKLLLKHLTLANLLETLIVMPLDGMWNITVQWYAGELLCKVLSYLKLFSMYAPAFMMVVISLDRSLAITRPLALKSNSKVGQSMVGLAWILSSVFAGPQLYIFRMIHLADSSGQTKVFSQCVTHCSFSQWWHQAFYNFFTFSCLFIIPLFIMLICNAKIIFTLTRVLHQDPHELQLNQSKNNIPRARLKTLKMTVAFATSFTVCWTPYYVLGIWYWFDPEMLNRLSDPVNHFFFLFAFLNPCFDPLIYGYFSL
Method in brief: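 Agonist activity was measured as intracellular calcium flux in HEK293 cells engineered to stably express human GnRHR. After dye loading for 1 hour at 37 C, compounds in DMSO were added and fluorescence was followed for 3 minutes.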

[3] = biological target: KiSS-1 receptor (Homo sapiens) (UniProt Q969F8); experiment: Human kisspeptin (KISS1R) small molecule agonists, calcium flux assay in KISS1R-HEK293 cells (AID 1920064; active = well fitted curve in the direction sought with a large enough effect in the repeat runs; an effect the other way counts as inactive or inconclusive; also: potency is read from the fitted curve at half-maximal effect)
KiSS-1 receptor (Homo sapiens), sequence (Q969F8 whole entry, looked up): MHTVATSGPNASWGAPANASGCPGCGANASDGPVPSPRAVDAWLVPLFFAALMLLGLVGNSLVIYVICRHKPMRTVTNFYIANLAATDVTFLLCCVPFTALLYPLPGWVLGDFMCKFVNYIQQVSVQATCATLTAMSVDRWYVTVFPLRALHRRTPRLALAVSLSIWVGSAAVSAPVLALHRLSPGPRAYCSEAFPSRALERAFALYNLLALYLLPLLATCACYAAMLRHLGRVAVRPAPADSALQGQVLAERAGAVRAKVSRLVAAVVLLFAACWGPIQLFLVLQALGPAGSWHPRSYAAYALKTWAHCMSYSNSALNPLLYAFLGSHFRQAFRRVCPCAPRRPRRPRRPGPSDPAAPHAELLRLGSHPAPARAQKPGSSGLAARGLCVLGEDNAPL
Method in brief: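 Agonist activity is monitored as intracellular calcium rise in engineered HEK293 cells carrying human KISS1R. Cells are dye-loaded for 1 h at 37 C before compound addition, and fluorescence is recorded for 3 min.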

[4] = G protein-coupled receptor (GPCR) small molecule agonists, calcium flux assay: HEK293 wild type cell line counter screen (AID 1920065)
Method in brief: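 Seed cells, incubate 18 h (37 C, 5% CO2); add calcium dye, 1 h at 37 C; pin-transfer compounds, ATP control or DMSO; read fluorescence 480/540 nm each second for 3 min.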

[5] = p53 small molecule agonists, cell-based qHTS assay with rat liver microsomes (AID 1963578)
Method in brief: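 Agonist mode in p53RE-bla reporter cells, with compounds co-incubated 16 h at 37 C alongside 0.5 mg/mL rat liver microsomes and 0.5 mg/mL NADPH (final), followed by a 2 h LiveBLAzer detection step.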

[6] = p53 small molecule agonists, cell-based qHTS assay with human liver microsomes: qHTS cell viability counter screen (AID 1963579); also: nearly all actives have a fitted effect of over 45% in size; also: potency is read from the fitted curve at half-maximal effect
Method in brief: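 Metabolically activated exposure: compounds, human liver microsomes and NADPH (0.5 mg/mL final apiece) were added to p53RE-bla cells seeded 5 h earlier, left 16 h at 37 C, and then assessed for viability by CellTiter-Glo luminescence.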

[7] = p53 small molecule agonists, cell-based qHTS assay with rat liver microsomes: qHTS cell viability counter screen (AID 1963580); also: nearly all actives have a fitted effect of over 45% in size; also: potency is read from the fitted curve at half-maximal effect
Method in brief: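 Rat liver microsome (0.5 mg/mL final) and NADPH (0.5 mg/mL final) co-incubation with compounds for 16 h at 37 C on HCT-116 p53RE-bla cells; cytotoxicity taken from intracellular ATP luminescence.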

[8] = p53 small molecule agonists, cell-based qHTS assay: qHTS cell viability counter screen (AID 1963581); also: nearly all actives have a fitted effect of over 45% in size; also: potency is read from the fitted curve at half-maximal effect
Method in brief: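 Viability was counter-screened in parallel with the p53 agonist reporter by measuring intracellular ATP luminescence in the same HCT-116 p53RE-bla wells after 16 h compound treatment at 37 C.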

[9] = p53 small molecule agonists, cell-based qHTS assay (AID 1963582; active = well fitted activation curve with a large enough effect in the signal ratio in the repeat runs, not every such curve was filed as active; the % refers to the signal ratio)
Method in brief: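 Cells carrying a p53-responsive bla reporter are treated with test compounds for 16 h at 37 C; beta-lactamase activity is then detected with LiveBLAzer B/G FRET substrate after 2 h at room temperature.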

[10] = biological target: 5-hydroxytryptamine receptor 2A (Homo sapiens) (UniProt P28223); experiment: 5-hydroxytryptamine receptor 2A (HTR2A) small molecule antagonists, cell-based qHTS assay (AID 1963586); also: nearly all actives have a fitted effect of over 45% in size; also: potency is read from the fitted curve at half-maximal effect
5-hydroxytryptamine receptor 2A (Homo sapiens), sequence (P28223 whole entry, looked up): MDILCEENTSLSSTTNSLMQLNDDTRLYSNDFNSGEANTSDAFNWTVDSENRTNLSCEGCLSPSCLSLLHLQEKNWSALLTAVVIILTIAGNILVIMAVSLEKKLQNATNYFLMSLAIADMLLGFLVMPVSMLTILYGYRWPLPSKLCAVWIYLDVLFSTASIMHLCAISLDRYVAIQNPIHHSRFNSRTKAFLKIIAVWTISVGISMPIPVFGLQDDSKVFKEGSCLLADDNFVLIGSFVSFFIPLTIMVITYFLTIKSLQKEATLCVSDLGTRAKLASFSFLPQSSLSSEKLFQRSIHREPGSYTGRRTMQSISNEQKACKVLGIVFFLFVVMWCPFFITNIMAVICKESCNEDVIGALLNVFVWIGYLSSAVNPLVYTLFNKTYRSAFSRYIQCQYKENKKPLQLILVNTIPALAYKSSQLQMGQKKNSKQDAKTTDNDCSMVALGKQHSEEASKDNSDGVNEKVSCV
Method in brief: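 CHO cells stably expressing human HTR2A were plated for 18 h at 37 C, then loaded with calcium dye for 1 h. Compounds were preincubated 5 min at room temperature before DOI (4 nM solution) was added. Kinetic fluorescence was read for 3 min.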

[11] = biological target: 5-hydroxytryptamine receptor 2A (Homo sapiens) (UniProt P28223); experiment: 5-hydroxytryptamine receptor 2A (HTR2A) small molecule agonists, cell-based qHTS assay (AID 1963587); also: nearly all actives have a fitted effect of over 30% in size; also: potency is read from the fitted curve at half-maximal effect
Method in brief: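 Kinetic calcium-flux fluorescence (2 min, 1 sec intervals) after compound addition in agonist mode. HTR2A-CHO cells were cultured 18 h, then dye-loaded 1 h at 37 C.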

[12] = biological target: Muscarinic acetylcholine receptor M1 (Homo sapiens) (UniProt P11229); experiment: Cholinergic receptor muscarinic 1 (CHRM1) small molecule antagonists, cell-based qHTS assay (AID 1963588); also: nearly all actives have a fitted effect of over 40% in size; also: potency is read from the fitted curve at half-maximal effect
Muscarinic acetylcholine receptor M1 (Homo sapiens), sequence (P11229 whole entry, looked up): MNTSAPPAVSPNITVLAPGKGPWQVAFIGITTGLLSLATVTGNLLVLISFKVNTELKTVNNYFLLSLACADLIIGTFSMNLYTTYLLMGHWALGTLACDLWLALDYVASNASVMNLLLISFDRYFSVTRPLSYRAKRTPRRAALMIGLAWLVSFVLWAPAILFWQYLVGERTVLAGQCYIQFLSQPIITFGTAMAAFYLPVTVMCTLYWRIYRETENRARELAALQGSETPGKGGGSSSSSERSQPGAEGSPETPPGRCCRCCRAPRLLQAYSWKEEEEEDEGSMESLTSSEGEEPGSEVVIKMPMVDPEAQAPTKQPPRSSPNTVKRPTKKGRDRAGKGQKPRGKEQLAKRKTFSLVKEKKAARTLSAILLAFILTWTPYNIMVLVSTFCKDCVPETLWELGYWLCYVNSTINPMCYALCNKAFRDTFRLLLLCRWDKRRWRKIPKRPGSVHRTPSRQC
Method in brief: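 Compounds were tested at 15 concentrations in three independent runs. Dye-loaded CHRM1-CHO cells were exposed 5 min at room temperature before stimulation by acetylcholine added at 50nM. Intracellular calcium was read kinetically on FDSS for 3 min.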

[13] = biological target: Muscarinic acetylcholine receptor M1 (Homo sapiens) (UniProt P11229); experiment: Cholinergic receptor muscarinic 1 (CHRM1) small molecule agonists, cell-based qHTS assay (AID 1963589); also: nearly all actives have a fitted effect of over 35% in size
Method in brief: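 Cells were plated and incubated 18 h at 37 C/5% CO2, loaded with calcium dye for 1 h at 37 C, then treated with compounds in DMSO. Fluorescence was recorded kinetically at 1 sec intervals.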

[14] = biological target: Beta-2 adrenergic receptor (Homo sapiens) (UniProt P07550); experiment: Adrenergic beta2 receptor (ADRB2) small molecule antagonists, cell-based qHTS assay (AID 1963592); also: series mostly up to about 92 µM; nearly all actives have a fitted effect of over 50% in size
Beta-2 adrenergic receptor (Homo sapiens), sequence (P07550 whole entry, looked up): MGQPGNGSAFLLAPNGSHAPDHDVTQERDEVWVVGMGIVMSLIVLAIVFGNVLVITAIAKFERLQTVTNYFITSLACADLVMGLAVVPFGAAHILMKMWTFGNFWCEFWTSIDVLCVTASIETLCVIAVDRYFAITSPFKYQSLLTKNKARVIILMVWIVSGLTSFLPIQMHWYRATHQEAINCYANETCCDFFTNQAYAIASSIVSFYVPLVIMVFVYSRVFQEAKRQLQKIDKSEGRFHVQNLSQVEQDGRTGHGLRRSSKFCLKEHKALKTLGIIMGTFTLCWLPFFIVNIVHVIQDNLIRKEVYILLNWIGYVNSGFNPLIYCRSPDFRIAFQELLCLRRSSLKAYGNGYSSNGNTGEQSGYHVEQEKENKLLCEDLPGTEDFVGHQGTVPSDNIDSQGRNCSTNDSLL
Method in brief: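 Assay format: CHO-ADRB2 cells, 18-20hr seeding at 37C/5% CO2, then compound plus 1nM isoproterenol agonist mix for 0.5hr RT. Homogeneous time-resolved fluorescence cAMP detection after 1hr, expressed as 665/615 nm ratio.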

[15] = biological target: D(2) dopamine receptor (Homo sapiens) (UniProt P14416); experiment: Dopamine D2 receptor (DRD2) small molecule agonists, cell-based qHTS assay (AID 1963594); also: nearly all actives have a fitted effect of over 35% in size
D(2) dopamine receptor (Homo sapiens), sequence (P14416 whole entry, looked up): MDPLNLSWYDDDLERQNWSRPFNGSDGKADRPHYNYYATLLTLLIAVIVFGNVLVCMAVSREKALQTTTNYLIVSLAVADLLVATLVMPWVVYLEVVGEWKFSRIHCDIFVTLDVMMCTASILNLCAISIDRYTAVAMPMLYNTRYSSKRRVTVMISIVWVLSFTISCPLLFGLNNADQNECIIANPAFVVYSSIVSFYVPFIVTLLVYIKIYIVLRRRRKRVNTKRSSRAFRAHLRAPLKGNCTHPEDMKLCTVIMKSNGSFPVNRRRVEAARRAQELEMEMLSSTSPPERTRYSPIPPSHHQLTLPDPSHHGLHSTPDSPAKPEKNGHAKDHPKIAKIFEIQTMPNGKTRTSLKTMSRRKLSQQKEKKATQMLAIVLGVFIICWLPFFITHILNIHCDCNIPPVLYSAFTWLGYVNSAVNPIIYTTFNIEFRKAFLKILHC
Method in brief: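 cAMP accumulation in DRD2-HEK293 cells measured by HTRF after 1 h detection; compounds added 10 min before NKH477 (200nM […]) forskolin-analogue stimulation, 30 min at room temperature, with Ro20-1724 present at 0.1 mM final.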

[16] = biological target: Beta-2 adrenergic receptor (Homo sapiens) (UniProt P07550); experiment: Adrenergic beta2 receptor (ADRB2) small molecule agonists, cell-based qHTS assay (AID 1963593); also: potency is read from the fitted curve at half-maximal effect;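 as to activation: CHO cells stably overexpressing human ADRB2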
Method in brief: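 CHO cells stably over-expressing ADRB2 were plated overnight at 37C, then dosed with compounds plus a stimulation mix containing 100uM IBMX and 25uM Ro-20-1724 for 0.5hr at room temperature. cAMP was measured by HTRF competition, 1hr.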

[17] = cAMP Responsive Elements (CRE) small molecule agonists, cell-based qHTS assay (AID 1963590)
Method in brief: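 Cells carrying a CRE-driven beta-lactamase reporter (HEK 293T) are seeded, incubated overnight (18 h), and treated with test compounds for 3 h at 37 C; reporter activity is then detected with a FRET substrate after 2 h at room temperature.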

[18] = biological target: D(2) dopamine receptor (Homo sapiens) (UniProt P14416); experiment: Dopamine D2 receptor (DRD2) small molecule antagonists, cell-based qHTS assay (AID 1963595; active = well fitted inhibition curve with a large enough effect in the signal ratio in the repeat runs, with a control signal flat; the % refers to the signal ratio; also: potency is read from the fitted curve at half-maximal effect)
Method in brief: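 Antagonist mode in DRD2-HEK293 cells: after compound addition with 0.1 mM Ro20-1724, cells received quinpirole (12 nM) and NKH477 (200 nM) for 30 min at room temperature; HTRF cAMP read after 1 h detection.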

[19] = cAMP Responsive Elements (CRE) small molecule antagonists, cell-based qHTS assay (AID 1963591; active = well fitted inhibition curve with a large enough effect in the signal ratio in the repeat runs, not every such curve was filed as active; the % refers to the signal ratio)
Method in brief: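 Cells (CRE-bla HEK 293T, DMEM with 10% dialyzed FBS and 25 mM HEPES) are seeded and incubated 18 h. Compounds are added with NKH477 agonist at 0.25 uM final for 3 h, then FRET substrate for 2 h.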

[20] = p53 small molecule agonists, cell-based qHTS assay with human liver microsomes (AID 1963577);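 also: p53 response element beta-lactamase reporter cells with liver microsomes plus NADPH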
Method in brief: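 In this qHTS, p53 response-element beta-lactamase cells receive test compound together with a microsome/NADPH activating system (0.5 mg/mL final each) and are incubated 16 h at 37 C before LiveBLAzer fluorescence detection.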

Structure (SMILES)	Potency [1]	Potency [2]	Potency [3]	Potency [4]	Potency [5]	Potency [6]	Potency [7]	Potency [8]	Potency [9]	Potency [10]	Potency [11]	Potency [12]	Potency [13]	Potency [14]	Potency [15]	Potency [16]	Potency [17]	Potency [18]	Potency [19]	Potency [20]
COc1cccc(C(=O)NN(C(=O)c2cc(C)cc(C)c2)C(C)(C)C)c1C	inactive	inactive	inactive	inactive	inactive	inactive	inactive	inactive	inactive	inactive	inactive	14.9 µM (active)	inactive	inactive	inactive	–	–	–	–	–
COP(=S)(OC)Oc1nc(Cl)c(Cl)cc1Cl	inactive	inactive	inactive	inactive	–	inactive	inactive	inactive	inactive	inactive	–	inactive	inactive	inactive	inactive	inactive	–	–	–	–
CCC(C)(C)O	inactive	inactive	inactive	inactive	–	inactive	–	–	–	inactive	inactive	inactive	inactive	inactive	inactive	inactive	inactive	inactive	–	–
CC(=O)[O-].[Tl+]	inactive	inactive	inactive	inactive	–	inactive	inactive	–	–	inactive	inactive	inactive	inactive	inactive	inactive	–	inactive	inactive	–	–
O.O.O.O.O.O.O.O=S(=O)([O-])[O-].[Co+2]	inactive	inactive	inactive	inactive	–	inactive	inactive	inactive	–	–	inactive	inactive	inactive	inactive	inactive	–	inactive	inactive	inactive	–
C=CC(=O)OCCCCO	inactive	inactive	inactive	inactive	–	inactive	–	inactive	–	inactive	inactive	inactive	inactive	inactive	inactive	inactive	–	inactive	–	–
O=C(Nc1ccccc1)Nc1cnns1	inactive	inactive	inactive	inactive	–	inactive	–	inactive	inactive	inactive	inactive	inactive	inactive	inactive	inactive	inactive	–	inactive	inactive	–
COP(=S)(OC)Oc1cc(Cl)c(I)cc1Cl	inactive	inactive	inactive	–	–	inactive	inactive	inactive	–	inactive	inactive	inactive	–	inactive	inactive	–	inactive	inactive	inactive	–
CCCCCOC(=O)c1ccccc1C(=O)OCCCCC	inactive	inactive	inactive	–	inactive	inactive	inactive	inactive	–	inactive	inactive	–	inactive	inactive	inactive	inactive	–	inactive	inactive	inactive
CCCN(CCC)CCc1c[nH]c2ccccc12	inactive	inactive	–	inactive	inactive	inactive	inactive	inactive	inactive	0.0131 µM (active)	0.0043 µM (active)	inactive	inactive	inactive	–	inactive	inactive	inactive	inactive	inactive
CC[N+]1(CCOC(=O)C(O)(c2ccccc2)c2ccccc2)CCCCC1	inactive	inactive	inactive	inactive	–	inactive	inactive	inactive	–	–	–	–	–	inactive	inactive	–	inactive	–	inactive	–
O=c1c(C2CC(c3ccc(-c4ccc(Br)cc4)cc3)Cc3ccccc32)c(O)sc2ccccc12 (stereo not given)	29.8 µM (active)	inactive	inactive	–	inactive	inactive	inactive	8.9 µM (active)	inactive	inactive	–	inactive	inactive	inactive	inactive	inactive	–	inactive	–	inactive
Oc1c(I)cc(I)cc1I	30.6 µM (active)	inactive	inactive	–	–	inactive	–	–	–	–	–	–	inactive	inactive	inactive	–	–	inactive	inactive	inactive
CCCSP(=S)(OCC)Oc1ccc(SC)cc1 (stereo not given)	inactive	inactive	inactive	inactive	–	–	inactive	inactive	inactive	inactive	inactive	inactive	inactive	inactive	inactive	inactive	inactive	inactive	inactive	–
CCN[C@H](C)Cc1cccc(C(F)(F)F)c1	inactive	inactive	inactive	inactive	–	inactive	inactive	inactive	–	–	–	–	–	–	inactive	–	inactive	–	inactive	–
O=[N+]([O-])c1ccc(Cl)c(Cl)c1Cl	inactive	inactive	inactive	–	inactive	inactive	inactive	inactive	inactive	inactive	inactive	inactive	inactive	inactive	inactive	–	inactive	inactive	inactive	inactive
ClC1=C(Cl)[C@]2(Cl)[C@@H]3[C@@H]4C[C@@H]([C@H]5O[C@@H]45)[C@@H]3[C@@]1(Cl)C2(Cl)Cl	48.6 µM (active)	7.76 µM (active)	23.7 µM (active)	–	–	–	–	inactive	–	–	–	–	–	–	–	10.9 µM (active)	–	68.6 µM (active)	–	–
CCOCn1c(-c2ccc(Cl)cc2)c(C#N)c(Br)c1C(F)(F)F	34.4 µM (active)	inactive	inactive	–	–	22.9 µM (active)	22.9 µM (active)	10.2 µM (active)	–	inactive	inactive	inactive	inactive	–	inactive	–	–	inactive	–	–
